Drawing on PubChem BioAssay AID1159606 (Sanford-Burnham Center for Chemical Genomics, 2016), this text covers inhibition for 85 compounds.

In general, inhibition refers to the drop in the measured response relative to a control, in per cent.

The campaign covered roughly 360,000 compounds. About 7,300 (2%) were called active. The list comes from a sample in which actives are over-represented; it also holds similar structures and randomly drawn compounds. A number with no mark means an inactive call. No stated cut-off is given here; in the data, active means inhibition above about 50%; inactive means the rest.

This experiment can be described thus: blockers of TWEAK-induced Fn14 reporter activity – luciferase reporter cells, uHTS, primary screen (AID 1159606). The following applies: TWEAK-stimulated Fn14 reporter cells, luciferase luminescence, 8 h; at 10 µM; active compounds read high.
With `COc1ccc(CCNC(=O)CCC(=O)NC2CCCCC2)cc1OC`, the inhibition was 4.09%.

In the case of `CC(C)(C)Oc1ccccc1Nc1nc(NCCO)nc(N2CCCC2)n1`, the inhibition was -8.68%.

Regarding `O=C(CCc1ccc(S(=O)(=O)NC2CCCCC2)cc1)NCc1ccccc1`, the inhibition is 1.8%.

Consider `COc1cc(NC(=O)COc2ccccc2Cl)ccc1NC(=O)C(C)C`, for which the inhibition is -5.09%.

On to `O=C(NCc1ccc(F)cc1)c1cc(C2CCCCN2C(=O)C2CCCCC2)on1` (stereo not given), for which the inhibition is 32.6%.

Turning to `O=C1CCC(=O)N(O)CCCCCNC(=O)CCC(=O)N(O)CCCCCNC(=O)CCC(=O)N(O)CCCCCN1`, the inhibition was -10.8%.

Take `Cc1cc2nc(-c3ccc(F)cc3)c(Cc3ccsc3)n2c(C)c1Br`: the inhibition is 0.39%.

For `Oc1c(Br)cccc1/C=N/Nc1c(F)c(F)c(F)c(F)c1F`, the inhibition was 71.5% (active).

In the case of `CCCOc1ccc(F)cc1-c1cc(C(=O)Nc2ccc(F)cc2)[nH]n1`, the inhibition is 37.3%.

Regarding `N#CCSc1nc(-c2ccccc2)nc2ccc(F)cc12`, the inhibition was 85.4% (active).

Regarding `O=C(CN1C(=O)/C(=C\c2ccccc2F)SC1=S)Nc1nc2ccccc2s1`, the inhibition was 29.6%.

Consider `O=C(Nc1c(Br)cc2c(c1Br)Cc1cc([N+](=O)[O-])ccc1-2)C(Cl)Cl`, for which the inhibition was -30.1%.

Turning to `Cc1cccc(CN2CCN(C3CN(Cc4cn(Cc5cc(C)cc(C)c5)nn4)S(=O)(=O)C3)CC2)c1` (stereo not given), the inhibition was 12.5%.

For `Cc1cccc(/C(N)=N/OC(=O)c2ccccc2Cl)c1`, the inhibition was 31.2%.

For `O=S(=O)(c1ccccc1)N1CN(Cc2ccc(F)cc2)c2nc3ccccc3nc21`, the inhibition is 11%.

For `Cc1nn(-c2ccccc2)c(C)c1NC(=O)COc1ccc(Cl)cc1Cl`, the inhibition was 86.4% (active).

For `O=C(CSc1nnc(-c2cccnc2)n1Cc1ccco1)c1ccc(Cl)c(Cl)c1`, the inhibition was 62.2% (active).

As to `C/C(=N/NC(=O)CCc1ccccc1)c1ccco1`, the inhibition was -10.4%.

Consider `COc1cccc(CC2(CO)CCCN(CC3=Cc4cc(OC)ccc4OC3)C2)c1` (stereo not given), for which the inhibition is 37.8%.

As for `CCc1cccc(CC)c1NC(=O)COc1ccccc1C(=O)c1cc(C#N)c(=O)n(C2CCCCC2)c1`, the inhibition was 19.8%.

On to `COc1ccc(CNC(=O)COC(=O)CCS(=O)(=O)c2ccc(C)cc2)cc1OC`, for which the inhibition was -0.44%.

On to `Clc1cccc(N=C2NN=C(c3ccc4c(c3)OCCO4)CS2)c1`, for which the inhibition was 84.4% (active).

On to `CCCCn1c(N)c(N(CCOC)C(=O)CSCC(=O)Nc2cccc(C)c2)c(=O)[nH]c1=O`, for which the inhibition is 4.51%.

Turning to `Cc1cccc(-n2c(SCC(N)=O)nc3c(c2=O)C2(CCCCC2)Cc2ccccc2-3)c1`, the inhibition is 54% (active).

For `COc1cc(SC)ccc1C(=O)Nc1nc(C)cs1`, the inhibition was 102% (active).

`CCOC(=O)/C=C/CN(C(=O)OC(C)(C)C)S(=O)(=O)N1CC=CC1`: the inhibition is 8.4%.

With `COc1ccc(/C=C/c2noc(-c3ccccc3OC(C)=O)n2)cc1`, the inhibition was 48.5%.

On to `CCN(CC)c1ccc(NC(=O)c2ccc(=O)[nH]c2)cc1S(=O)(=O)Nc1ccc(OC)cc1`, for which the inhibition is 9.69%.

`O=C(CSc1ncnc2scc(-c3ccccc3)c12)NCc1ccc2c(c1)OCO2`: the inhibition was 27.4%.

As for `COc1ccc(C(=O)NCC[N+](C)(C)C)cc1`, the inhibition is 7.64%.

Regarding `CCOC(=O)[C@]12CCC=C1N(Cc1ccccc1)C(=O)[C@H](CC(=O)N1CCCC1)C2`, the inhibition was 15.9%.

For the compound `O=C(CC1CCCCC1)NCc1ccc(F)cc1`, the inhibition was 7.42%.

For the compound `O=C(CCCCCn1c(=S)[nH]c2cc3c(cc2c1=O)OCO3)N1CCN(c2ccc(F)cc2)CC1`, the inhibition was -18.2%.

For `CCCS(=O)(=O)Nc1ccc(-c2cn3c(n2)SCC3)cc1`, the inhibition is -17.6%.

As for `Cc1ccc(N2CCN(c3ccc(C)cc3)C2c2ccccn2)cc1`, the inhibition was -16.7%.

In the case of `O=C(Nc1cccc(F)c1)[C@@H]1CCCN1`, the inhibition was -1.09%.

With `CC(C(=O)NCC1CCCCC1)N(C)Cc1cccc(Cl)c1` (stereo not given), the inhibition was -0.37%.

Take `CCn1c(N)c(Br)c(=O)[nH]c1=O`: the inhibition was 9.55%.

Turning to `COc1cc(C#Cc2ccc3cc(CCCO)oc(=O)c3c2)cc(OC)c1`, the inhibition was 18.9%.

For `CC1(C(=O)Nc2cccc3cccnc23)CCN1C(=O)CCC1CCCC1` (stereo not given), the inhibition is 8.06%.

Turning to `O=C(CN1C(=O)NC(Cc2c[nH]c3ccccc23)C1=O)Nc1ccccc1C(F)(F)F` (stereo not given), the inhibition is 29.8%.

On to `C=CCc1ccccc1OCC(O)CN1CCN(CCO)CC1` (stereo not given), for which the inhibition is -11.8%.

Consider `C=CCOc1ccc(/C=C2\SC(=S)N(CCC(=O)O)C2=O)cc1`, for which the inhibition was 90% (active).

Take `CC(=O)C1C(c2ccc(Cl)cc2)c2c(n[nH]c2C)CC1(C)O` (stereo not given): the inhibition is -9.34%.

Take `CCOC(=O)c1cccc(NC(=O)CN(c2ccc(C)cc2)S(=O)(=O)c2c(C)noc2C)c1`: the inhibition was 57.7% (active).

`O=S(=O)(Nc1ccccc1N1CCOCC1)c1ccc(Cl)s1`: the inhibition was 4.55%.

Turning to `COc1ccc(COC(=O)c2n[nH]c3ccccc23)cc1F`, the inhibition was -8.86%.

In the case of `O=C1NC[C@H](CCCCN2C[C@H](Cc3ccccc3)N(Cc3ccccc3)C(=O)C2=O)N(CCc2ccc(O)cc2)C1=O`, the inhibition was -9.13%.

`COc1cc(/C=N/Nc2ccc(C)cc2)cc(Br)c1O`: the inhibition is 4.13%.

With `O=[N+]([O-])c1ccc(CN2CC(N3CCC(c4ccccc4)CC3)CS2(=O)=O)cc1` (stereo not given), the inhibition is -12.9%.

On to `COc1ccccc1NC(=O)Nc1nnc(Cc2ccc(F)cc2)s1`, for which the inhibition was -26.6%.

As for `O=C(COc1ccc(-n2cnnn2)cc1)Nc1ccccc1Cl`, the inhibition is -14.3%.

On to `CCOCCCNC(=O)C(NC(=O)CNC(=O)c1ccccc1)c1ccc(OC)cc1` (stereo not given), for which the inhibition is -12.7%.

In the case of `CCCNC(=O)c1c(Cl)cnn1-c1ccc(C)cc1`, the inhibition was -19.4%.

On to `Cc1cc(Cl)c2oc(C(=O)NC(C)c3ccncn3)c(C)c2c1` (stereo not given), for which the inhibition was -26.6%.

In the case of `O=C1C2C3C=CC(C3)C2C(=O)N1c1ccc(-c2nc3ccccc3c(=O)o2)cc1` (stereo not given), the inhibition was -0.15%.

As for `O=C(Cn1c(NCCO)nc2ccccc21)c1ccc(Cl)cc1Cl`, the inhibition was 22.5%.

Regarding `O=C(Cc1ccccc1)NNC1CC(=O)N(c2ccc(Br)cc2)C1=O` (stereo not given), the inhibition was 12.9%.

Turning to `N/C(=N\OC(=O)CCC1CCCCC1)c1ccccn1`, the inhibition is 18.4%.

As to `CC(Nc1nc(C(F)(F)F)nc2ccccc12)c1cccs1` (stereo not given), the inhibition was 60.9% (active).

For the compound `CCCCC[C@H](C)N1C[C@@H](COCc2ccccc2)Oc2cc(N3CCC[C@@H]3CO)ccc2S1(=O)=O`, the inhibition is 9.1%.

In the case of `O=C(NC1CCCC1)C1c2ccccc2OCC(=O)N1Cc1ccccc1` (stereo not given), the inhibition is 2.4%.

As to `CN(/C(=N/S(=O)(=O)c1cccs1)c1ccccc1)c1ccc(O)cc1`, the inhibition is 7.69%.

Regarding `O=C(Cc1ncc(C(F)(F)F)cc1Cl)Nc1cccc(Br)c1`, the inhibition was 6.6%.

With `COc1ccc(CCNC(=O)COC(=O)Cc2cc(OC)c(OC)c(OC)c2)cc1`, the inhibition is -9.86%.

`Cc1nc(CNS(=O)(=O)c2ccc(Oc3ccccc3)cc2)cs1`: the inhibition was 23.5%.

Regarding `O=c1c2ccccc2c(-c2ccc(F)cc2)nn1-c1ccc(C(F)(F)F)cc1`, the inhibition was -4.84%.

Consider `COc1cccc(-c2nc3cc(C)ccc3o2)c1`, for which the inhibition was 51.2% (active).

Take `O=C1OCCOC2CCCc3oc(-c4ccccc4)c1c32` (stereo not given): the inhibition is 16.6%.

For the compound `CCOc1ccc(S(=O)(=O)N2CCN=C2Cc2ccccc2)cc1C`, the inhibition was -1.14%.

Turning to `COc1cccc(CNC(=O)[C@@H]2CCCN2C(=O)[C@@H]2CCCN2C(=O)c2ccccc2)c1`, the inhibition was 17.3%.

Turning to `CCOC(=O)C(NS(=O)(=O)c1ccc(C)cc1)(C(F)(F)F)P(=O)(OCC(C)C)OCC(C)C` (stereo not given), the inhibition was 56.7% (active).

For the compound `Cc1ccc(Nc2nc(-c3ccc(O)cc3O)cs2)nc1`, the inhibition is -37.9%.

As for `COc1ccc2c(c1)C=CC1(O2)N(CCO)c2ccccc2C1(C)C` (stereo not given), the inhibition was 86.2% (active).

As to `COc1ccc(NC(=O)c2ccccc2CC[N+](=O)[O-])cc1`, the inhibition is 2.4%.

Regarding `Cn1c(N)c(C(=O)COC(=O)c2ccccc2NCc2ccco2)c(=O)n(C)c1=O`, the inhibition was 22.6%.

Regarding `COc1ccc(C(=O)OCC(=O)Nc2cccc(C(C)=O)c2)cc1OC`, the inhibition is 11.4%.

Turning to `COc1ccc(-c2cc(C(F)(F)F)nc(S(C)(=O)=O)n2)cc1OC`, the inhibition is 76.2% (active).

`O=c1c(/C=N/O)coc2ccc(Cl)cc12`: the inhibition was -3.08%.

With `O=C(CSc1nnnn1-c1ccc(O)cc1)c1ccc(F)cc1`, the inhibition was -10.2%.

As for `CN(C(=O)c1ccccn1)c1nnc(-c2ccccn2)s1`, the inhibition was -1.91%.

Turning to `CCC(C)NC(=O)CN(C1CCCCC1)S(C)(=O)=O` (stereo not given), the inhibition was 5.8%.

With `O=C(Nc1ccccc1Cl)/C(Cl)=C(\Cl)S(=O)c1ccccc1` (stereo not given), the inhibition was 105% (active).

Turning to `O=C(O)CCn1c(O)c(C=C2N=c3ccccc3=N2)sc1=S`, the inhibition was 90.8% (active).

Consider `CC1=NNC(=O)C1Cc1c(Cl)cccc1Cl` (stereo not given), for which the inhibition was 4.96%.
